Source: PubChem BioAssay (National Center for Advancing Translational Sciences (NCATS))
Rows were chosen to be rich in hits. Some 2.9% of all compounds tested hit in one or more screens of this group.
POLH inh – blocks human DNA polymerase eta activity; recombinant Pol eta, fluorescent DNA replication assay; Potency, µM (top dose mostly 114 µM), for the others: at the top dose activity change, negative = inhibition, usual class: inhibitors; 390,000 tested, 1.2% active; AID 588591; further: potency means the concentration at half of the fitted maximal effect; on the % scale 0 is the no-effect control and ±100 the full control effect
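Fluorescent replication assay: 50 nM final substrate added after a 15 min room-temperature compound preincubation with 10 nM enzyme. Signal taken at 0 min and again at 10 min.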
12-LOX inh – ALOX12 (human) lipoxygenase inhibition; P18054; purified 12hLO, xylenol orange hydroperoxide absorbance; Potency, µM (series often up to 108 µM), for the others: at the top dose activity change, negative = inhibition, most hits filed as inhibitors; 580,000 tested, 1.1% active; further: potency means the concentration at half of the fitted maximal effect; on the % scale 0 is the no-effect control and ±100 the full control effect
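Purified human 12hLO at 150 nM in 25 mM Hepes, 0.01% Triton X-100, pH 7.0, preincubated 15 min at room temperature with compound. Reaction started with 40 uM arachidonic acid, 30 min at room temperature. Hydroperoxide measured by Fe-xylenol orange, 573/405 nm absorbance ratio.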
POLB inh – DNA polymerase beta (human) inhibition. P06746. Pol beta primer extension/strand displacement, fluorescence kinetic. Potency, µM (series often up to 114 µM), for inactives: at the highest dose activity change, negative = inhibition, hits mostly inhibitors. 340,000 tested, 1.3% active. AID 485314; further: potency means the concentration at half of the fitted maximal effect; on the % scale 0 is the no-effect control and ±100 the full control effect
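Enzyme-only controls used 10 nM Pol beta; buffer lacking enzyme served as negative control. Compound preincubated 15 min, then 50 nM substrate added; 0 and 10 min reads at room temperature.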
Pol iota inh – DNA polymerase iota (human) inhibition; Q9UNA4; Pol iota fluorescent replication assay, 10 min; Potency, µM (highest dose often 115 µM), inactives show at the top dose activity, negative = inhibition, hits mostly inhibitors; 390,000 tested, 1% active; further: potency means the concentration at half of the fitted maximal effect
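Fluorescent replication assay read twice, at 0 min and 10 min after adding 50 nM (final) substrate. Enzyme (10 nM) and compounds were first incubated 15 min at room temperature; enzyme-free buffer wells were negative controls.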
Pol kappa inh – inhibitors of human DNA polymerase kappa; Q9UBT6; purified Pol kappa, fluorescent DNA synthesis assay, 10 min; Potency, µM (titrated, usually from 107 µM), without a hit: at the highest dose activity, negative = inhibition, actives largely listed as inhibitors; 400,000 tested, 0.53% active; further: potency means the concentration at half of the fitted maximal effect; on the % scale 0 is the no-effect control and ±100 the full control effect
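Enzyme at 10 nM met test compounds for 15 min at room temperature. Substrate addition (50 nM final) began the reaction, which was monitored by fluorescence at 0 and 10 min.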
PI5P4Ka inh – blocks human PI5P4K alpha kinase activity; max response, %; 330,000 tested, 1.2% active; P48426; PI5P4Kalpha enzyme, ADP-Glo luminescence, 60 min; stronger effect = lower value; active means max response of -50% or lower; inconclusive means between -30% and -50%; inactive means -30% or higher; further: value at the top dose of about 77 µM; on the % scale 0 is the no-effect control and ±100 the full control effect
Target sequence (P48426 whole entry, looked up): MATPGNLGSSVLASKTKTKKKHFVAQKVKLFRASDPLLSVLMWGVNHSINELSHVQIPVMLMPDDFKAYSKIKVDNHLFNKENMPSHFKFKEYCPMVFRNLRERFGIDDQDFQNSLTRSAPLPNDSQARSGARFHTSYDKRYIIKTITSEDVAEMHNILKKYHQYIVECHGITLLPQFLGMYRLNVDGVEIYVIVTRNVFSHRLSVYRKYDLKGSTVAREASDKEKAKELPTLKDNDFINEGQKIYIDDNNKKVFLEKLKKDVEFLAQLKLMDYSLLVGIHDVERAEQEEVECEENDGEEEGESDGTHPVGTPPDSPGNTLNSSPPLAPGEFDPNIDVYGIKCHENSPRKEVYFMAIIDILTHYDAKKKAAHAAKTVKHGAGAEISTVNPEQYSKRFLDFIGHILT
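ADP-Glo luminescence end-point after a 60 min room-temperature kinase reaction. PI5P4Kalpha and substrate in HEPES pH 7.4 buffer with EGTA, 0.1% CHAPS and 5% DMSO; ATP at 5 microM final.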
Active calls of the source: *; i = inactive; ? = inconclusive; / = not tested or not shown; ! = not confirmed by another sample; [ ] = dose if it differs, or a comment. Unless noted, the call rests on the fitted dose curve; in most records, active means well fitted inhibition curve with a large enough effect; inconclusive means small, poorly fitted or top-dose-only effect, or another doubt; inactive means no such curve, though single readings can be large or run the other way.

SMILES | POLH inh | 12-LOX inh | POLB inh | Pol iota inh | Pol kappa inh | PI5P4Ka inh
COc1ccc(NC(=S)N/N=C2\CC(C)(C)Oc3ccc(O)cc32)cc1 | -15% | 32µM* | 1% | -5% | -3%[60.1 µM] | -5
Cc1noc(C)c1-c1nc(N2CCN(C)CC2)c2ccccc2n1 | / | 18µM* | / | / | 2%[60.1 µM] | /
O=C(c1cc2ncc(Br)cn2n1)N1CCOCC1 | 1% | 5% | 6% | -4% | -4% | /
Cc1noc(C)c1-c1nc(N2CCNCC2)c2ccccc2n1 | / | -14% | / | / | 3%[60.1 µM] | /
Cc1ccc(Cc2c(-c3ccc(F)cc3)nc3cc(C)ccn23)cc1 | -12% | 20µM* | / | / | / | -1
Fc1cccc(C[n+]2csc3ccccc32)c1 | -13% | 18µM* | 10% | 14% | -19% | -22
O=C(O)c1ccc(C2Nc3ccccc3-c3nnc(SCc4ccc(Cl)cc4)nc3O2)cc1 (centres undefined) | -28% | ? | 25µM* | ? | ? | /
O=C(/C=C/c1ccc(-c2ccccc2Cl)o1)c1ccccc1 | / | 20µM* | / | / | / | /
Cc1cccc(NC(=O)c2nn(C(C)C)c(=O)c3ccccc23)c1C | / | 0% | / | / | / | /
O=C(O)c1cccc(N2C(=O)C3C4C=CC(C4=C(c4ccccc4)c4ccccc4)C3C2=O)c1 (centres undefined) | -7% | ? | 50µM* | 27% | -9% | -11
CCCC(=O)NCCNC(=O)CC1CCCCC1 | / | 3% | / | / | / | /
COc1ccc(-c2cccc(COc3cnc4c(ccn4CC(=O)O)c3)c2)c(C)c1 | / | 45µM* | / | / | / | /
COc1ccc(-c2cc(NC=O)c3ncc(-c4ccc(OC)c(OC)c4)n3c2)c(OC)c1 | / | 56µM* | / | / | / | -12
COC(=O)c1ccc(N2NC(=O)/C(=C/c3ccc(OC)c(OC)c3)C2=O)cc1 | 8% | 2% | 5% | ? | -10% | -18
CC(C)c1ccc(NC(=O)C[n+]2ccn(C3=C([O-])c4ccccc4C3=O)c2)cc1 | 79µM* | -27% | ? | ? | -44% | -8
Cc1ccc(CCN2CCCCC23Cc2ccccc2CN(C(=O)CCC(=O)O)C3)cc1 (centres undefined) | / | 32µM* | / | / | / | /
Cc1cc(-c2csc(NC(=O)c3ccc(C#N)cc3)n2)c(C)n1Cc1ccco1 | ? | ? | 0% | ? | ? | -62*
CC(C)C(CNC(=O)c1nn(C)c(=O)c2ccccc12)N1CCCC1 (centres undefined) | / | 36% | / | / | / | /
[O-][n+]1cn(O)cc1/C=N/O | / | 31% | / | / | / | /
O=C(O)c1cn(-c2ccccc2)nc1C(=O)O | -16% | ? | 21% | 0% | -12% | -52*
CC1=NS(=O)(=O)NC(C)=C1CCC(=O)Nc1ccc(C(C)C)cc1 | / | -4% | / | / | / | /
CC(C)NC(=S)N/N=C1\CCCCc2ccccc21 | -2% | 40µM* | 14% | ? | -5% | 1
CCOC(=O)C(Cc1c[nH]c2ccccc12)NC(=O)COc1ccc(Cl)cc1 (centres undefined) | -21% | -20% | -16% | 79µM* | -19%[60.1 µM] | /
CCC(C)NC(=O)Nc1ccc(Br)cc1 (centres undefined) | -20% | 0% | -1% | 14% | 1% | -8
Cc1[nH]nc2c1C(c1ccc(F)cc1)C1=C(COC1=O)N2 (centres undefined) | / | -14% | / | / | / | /
SMILES | POLH inh | 12-LOX inh | POLB inh | Pol iota inh | Pol kappa inh | PI5P4Ka inh
O=C(O)c1cc(O)c2c(c1)[C@@H]([C@H]1c3cc(C(=O)O)cc(O)c3C(=O)c3c(O[C@@H]4O[C@H](CO)[C@@H](O)[C@H](O)[C@H]4O)cccc31)c1cccc(O[C@@H]3O[C@H](CO)[C@@H](O)[C@H](O)[C@H]3O)c1C2=O | 0.79µM* | / | / | -94% | 1.3µM* | -111*
S=c1nc(-c2cc(Cl)ccc2Cl)[nH][nH]1 | 1% | 10µM* | 3% | ? | -9% | -64*
COC1CCN(C(=O)c2ccnc(-c3nnc4ccc(Nc5ccccc5)nn34)c2)CC1 | / | 48%[176 µM] | / | / | / | /
O=C(NNc1ccnc2cc(Cl)ccc12)C1CCCCC1 | 0% | ? | 1% | 118% | -2% | 4
Cc1ccc(Nc2cc(-c3ccccc3)nc(C)n2)cc1 | -24% | 3% | ? | -2% | -16% | /
CCC1=NN2C(=N)/C(=C\c3cccn3-c3ccc(C)cc3C)C(=O)N=C2S1 | 50µM* | -9% | 40µM* | ? | -26% | -25
N#CC(C#N)=C1NC(N)=C(C#N)C(c2ccccc2)=C1C#N | / | 6.3µM* | 13% | / | / | /
CC(=O)OC(C)c1ccccc1 (centres undefined) | / | -1%[176 µM] | / | / | / | /
CCc1cccc(CC)c1NC(=O)c1cc2ccccc2oc1=O | / | 10% | / | / | / | /
Cc1cc(C)cc(NC(=O)Nc2ccc(NC(=O)c3ccccc3O)cc2)c1 | -16% | -5% | 35µM* | 0% | -10% | -4
N#CC1=C(N)SC(N)=C(C#N)C1c1ccc(C(F)(F)F)cc1 | / | / | -1% | / | / | /
O=C(Nc1ccc2nc(SCC(=O)N3CCCC3)sc2c1)c1ccccc1 | -6% | -7% | 26% | 23% | -10% | /
Cc1ncc(-c2ccc(S(=O)(=O)Nc3cc(Cl)ccc3C)cc2)o1 | / | 5% | / | / | / | /
COc1ccc(/C=N/NC(=O)c2ccc3nc[nH]c3c2)cc1OC | -15% | -6% | 16µM* | 13µM* | ? | 7
CCN1C(=O)[C@H]2[C@@H](c3ccc(-c4ccc(Cl)c(Cl)c4)c(OC)c3)N[C@@](C)(C(=O)OC)[C@H]2C1=O | -12% | ? | / | ? | 3% | -60*
Cc1ccc2c(c1)c(C)cc(=O)n2CCC(=O)O | -3% | -24% | 13µM* | 3% | -6%[60.1 µM] | /
COc1ccc(-c2noc(-c3ccc(N4CCCCC4)c([N+](=O)[O-])c3)n2)cc1 | -10% | 0% | 10% | -6% | -3% | /
COc1ccc(-c2cc(-c3cccc(CO)c3)cn3cncc23)cn1 | / | 15%[176 µM] | / | / | / | /
CCCCc1nnc(SCCSc2nnc(CCCC)n2N)n1N | -10% | 0% | 28% | 89µM* | -6% | 0
CCOC(=O)C1=C(CCc2ccccc2)NC(=O)NC1c1cccc([N+](=O)[O-])c1 (centres undefined) | 0% | ? | 14% | 6% | -7% | -1
Cc1nnc(N2CCN(c3ccccc3)CC2)[nH]c1=O | -21% | 15% | 8% | -13% | -9% | -55*
O=C(Nc1ccc(-c2noc(/C=C/c3ccccc3)n2)cc1)c1ccc(Br)o1 | / | 28µM* | / | / | / | /
COc1ccc(CSc2nc3ccncc3n2Cc2ccc(OC)cc2)cc1 | / | 8% | / | / | / | /
COC/C=C/C1=CC2=CC(=O)C(C)(OC(=O)c3cnc4ccccc4n3)C(=O)C2=CN1CCOC (centres undefined) | 12% | ? | / | ? | -11% | -13
Cc1ccc([C@H]2Nc3ccc(S(=O)(=O)Nc4cccc(Cl)c4C)cc3[C@H]3C=CC[C@H]32)cc1 | 8% | 40µM* | -1% | 4% | -13% | /
Fc1ccc(N/N=C2/CC(c3ccccc3)Oc3ccccc32)c(F)c1 (centres undefined) | -26% | ? | 17% | 20% | -20% | 3
